Screens: PubChem BioAssay, National Center for Advancing Translational Sciences (NCATS)
Most compounds without a hit are left out; they make up all but 2.4% or so of the library.
Pol eta inh: blocks human DNA polymerase eta activity; 390,000 tested, 1.2% active; Potency, µM (series often up to 114 µM), actives largely listed as inhibitors; recombinant Pol eta, fluorescent DNA replication assay
Target sequence (Q9Y253 whole entry, looked up): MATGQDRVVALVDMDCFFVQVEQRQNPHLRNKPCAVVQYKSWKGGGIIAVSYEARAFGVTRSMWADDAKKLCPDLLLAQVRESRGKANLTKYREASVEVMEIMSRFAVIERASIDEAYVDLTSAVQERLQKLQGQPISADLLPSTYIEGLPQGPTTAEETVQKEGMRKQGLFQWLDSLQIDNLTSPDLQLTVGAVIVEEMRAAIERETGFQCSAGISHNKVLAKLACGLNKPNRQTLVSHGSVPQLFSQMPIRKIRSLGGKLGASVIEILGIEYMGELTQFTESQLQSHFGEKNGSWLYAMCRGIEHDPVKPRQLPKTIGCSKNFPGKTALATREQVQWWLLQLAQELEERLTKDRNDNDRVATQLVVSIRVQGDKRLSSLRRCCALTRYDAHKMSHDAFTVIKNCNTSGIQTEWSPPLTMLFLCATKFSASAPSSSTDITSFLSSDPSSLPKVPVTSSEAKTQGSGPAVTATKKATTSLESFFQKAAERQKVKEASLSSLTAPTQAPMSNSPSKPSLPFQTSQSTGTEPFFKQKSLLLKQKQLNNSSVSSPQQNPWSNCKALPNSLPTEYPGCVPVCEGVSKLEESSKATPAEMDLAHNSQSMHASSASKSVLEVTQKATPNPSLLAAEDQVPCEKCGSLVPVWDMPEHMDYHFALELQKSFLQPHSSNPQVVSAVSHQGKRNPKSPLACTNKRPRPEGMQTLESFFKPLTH
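Fluorescent replication assay: 50 nM final substrate added after a 15 min room-temperature compound preincubation with 10 nM enzyme. Signal taken at 0 min and again at 10 min.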
POLK inh: DNA polymerase kappa (human) inhibition. purified Pol kappa, fluorescent DNA synthesis assay, 10 min. 400,000 tested, 0.53% active. Q9UBT6. Potency, µM (series often up to 107 µM), usual class: inhibitors
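50 nM final substrate added after 15 min RT preincubation of 10 nM Pol kappa with compound; fluorescence read at 0 and 10 min.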
WRN inhibitor: inhibitors of human WRN helicase; WRN helicase unwinding, fluorescent forked duplex, kinetic; Potency, µM (doses to about 114 µM), hits mostly inhibitors; 360,000 tested, 0.46% active; further: nearly all actives have a fitted effect of over 55% in size
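Kinetic red-fluorescence monitoring (525/598 nm) tracks WRN helicase activity after 100 nM fluorophore-quencher forked duplex and 2 mM ATP are added to 20 nM enzyme pretreated 15 min at room temperature with compound.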
Pol iota inh: inhibitors of human DNA polymerase iota; AID 588590; Potency, µM (titrated, usually from 115 µM), usual class: inhibitors; Q9UNA4; Pol iota fluorescent replication assay, 10 min; 390,000 tested, 1% active
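Fluorescent replication assay read twice, at 0 min and 10 min after adding 50 nM (final) substrate. Enzyme (10 nM) and compounds were first incubated 15 min at room temperature; enzyme-free buffer wells were negative controls.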
FEN1 inhibitor: human FEN1 inhibition; P39748; Recombinant FEN1 flap cleavage, fluorescence, 15 min; Potency, µM (titrated, usually from 114 µM), actives largely listed as inhibitors; 390,000 tested, 0.35% active; further: nearly all actives have a fitted effect of over 65% in size
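Reaction started by adding substrate (50 nM final) to 10 nM enzyme after 15 min room-temperature compound preincubation. Reads at 0 and 15 min, with data normalized and fitted to a four-parameter Hill equation.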
POLB inh: blocks human DNA polymerase beta activity | 340,000 tested, 1.3% active | Pol beta primer extension/strand displacement, fluorescence kinetic | P06746 | Potency, µM (series often up to 114 µM), most hits filed as inhibitors | AID 485314
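Enzyme-only controls used 10 nM Pol beta; buffer lacking enzyme served as negative control. Compound preincubated 15 min, then 50 nM substrate added; 0 and 10 min reads at room temperature.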
Numbers stand for hits; ! = not confirmed by another sample; [ ] = remark or other dose. The call rests on the fitted dose curve; in most records, active means well fitted curve in the direction sought with a large enough effect; inconclusive means small, poorly fitted or top-dose-only effect, or another doubt; inactive means no such curve, though single readings can be large; an effect the other way counts as inactive or inconclusive.

Screening Cn1c(N)c(C(=O)COC(=O)c2cc(-c3ccco3)nc3ccccc23)c(=O)n(Cc2ccccc2)c1=O returned POLB inh 20µM.
`COc1cc(OC)c2c(-c3ccccc3)cc(=O)oc2c1C(CC(=O)N1CCN(c2ccccc2)CC1)c1ccc2c(c1)OCO2` (stereo unspecified) gave POLB inh 50µM.
For CC(=O)Nc1ccc(NC(=O)CSc2cn(CC(=O)N3CCOCC3)c3ccccc23)cc1 the results were Pol eta inh inactive, POLK inh inactive, WRN inhibitor inactive, Pol iota inh inactive, FEN1 inhibitor inactive and POLB inh 100µM.
For O=[n+]1c2c(n([O-])c3cc(F)ccc31)CCCC2 the results were Pol eta inh inactive, POLK inh inactive, WRN inhibitor inactive, Pol iota inh inactive, FEN1 inhibitor inactive and POLB inh inactive.
COc1ccc(S(=O)(=O)c2c(Nc3ccc(C)cc3)sc(C(=O)c3ccc4c(c3)OCO4)c2N)cc1 was read as Pol eta inh inactive, POLK inh inactive, Pol iota inh inactive, FEN1 inhibitor inactive and POLB inh inactive.
O=C(O)/C(=C\c1cccc([N+](=O)[O-])c1)c1ccc(S(=O)(=O)N2CCCCC2)s1 was read as Pol eta inh inconclusive, POLK inh inactive, WRN inhibitor inactive, Pol iota inh inconclusive, FEN1 inhibitor inactive and POLB inh 25.1µM.
Screening Cc1nc2sccn2c(=O)c1S(=O)(=O)Nc1cc(Cl)ccc1O returned Pol eta inh inactive, POLK inh inactive, Pol iota inh inactive, FEN1 inhibitor inactive and POLB inh inactive.
Screening COc1ccccc1/C=c1\sc2nc(-c3ccccc3OC)nn2c1=O returned Pol eta inh inactive, POLK inh inactive, WRN inhibitor inactive, Pol iota inh inactive, FEN1 inhibitor inactive and POLB inh inactive.
For CC(=O)Nc1ccc2cc3ccc(NC(C)=O)cc3nc2c1 the results were Pol eta inh inconclusive, POLK inh inactive, WRN inhibitor inactive, Pol iota inh inconclusive, FEN1 inhibitor inconclusive and POLB inh inactive.
Screening O=C1OC(/C(=C\Nc2cc(Cl)ccc2O)[N+](=O)[O-])c2ccccc21 (stereo unspecified) returned Pol eta inh 22µM, POLK inh inactive, WRN inhibitor inactive, Pol iota inh inconclusive, FEN1 inhibitor inactive and POLB inh inactive.
`Cc1ccc(S(=O)(=O)N2CC=C(c3c(C)n(C)c4ccccc34)CC2)cc1` gave Pol eta inh inactive, POLK inh inactive, WRN inhibitor 79µM, Pol iota inh inactive, FEN1 inhibitor inactive and POLB inh inactive.
Screening O=c1c(-c2cc(O)c(O)c(O)c2)coc2cc(O)c(O)c(O)c12 returned POLK inh 0.398µM.
O=C(Cc1ccccc1Cl)NC1(O)C(=O)c2ccccc2C1=O was read as Pol eta inh inconclusive, POLK inh inactive, WRN inhibitor inactive[11.6 µM], Pol iota inh 5µM, FEN1 inhibitor inactive and POLB inh inactive.
For COc1cc(/C=C2/C(=O)NN(c3ccc(Cl)cc3)C2=O)ccc1OC(=O)c1ccco1 the results were Pol eta inh 28.2µM, POLK inh inactive, WRN inhibitor 39.8µM, Pol iota inh inactive, FEN1 inhibitor inactive and POLB inh inconclusive.
`CCOc1ccc(NC(=O)Cn2cc(C(=O)c3ccc(F)cc3)c(=O)c3cc4c(cc32)OCO4)cc1` gave Pol eta inh inactive, POLK inh inactive, Pol iota inh inactive, FEN1 inhibitor inactive and POLB inh inactive.
`O=C(c1ccc2c(=O)n(Cc3ccco3)c(=S)[nH]c2c1)N1CCN(Cc2ccc3c(c2)OCO3)CC1` gave POLK inh inconclusive, Pol iota inh 89.1µM and FEN1 inhibitor inconclusive.
O=C(O)CP(=O)(O)O was read as Pol eta inh inactive, POLK inh inactive, WRN inhibitor inactive, Pol iota inh 12.6µM!, FEN1 inhibitor inactive and POLB inh inactive.
Screening Cc1cc(C)c2c(=O)c(C#N)coc2c1 returned Pol eta inh 50µM, POLK inh inconclusive, WRN inhibitor 56µM, Pol iota inh inconclusive, FEN1 inhibitor inconclusive and POLB inh 45µM.
COc1cccc2c1Oc1ncccc1N(C(=O)CCC(=O)NCc1cccc(C)c1)C2 was read as Pol eta inh inactive, POLK inh inactive, WRN inhibitor inactive[11.6 µM], Pol iota inh 40µM, FEN1 inhibitor inactive and POLB inh inactive.
Screening CC1=NN(c2ccc(C(=O)OC(C)C)cc2)C(=O)/C1=C\C=C\c1ccco1 returned Pol eta inh inconclusive, POLK inh inactive, WRN inhibitor inactive, Pol iota inh inactive, FEN1 inhibitor inactive and POLB inh 50µM.
COc1cccc(/C=C/c2nc(C#N)c(N3CCCCC3)o2)c1 was read as Pol eta inh inactive, POLK inh inactive, Pol iota inh inconclusive, FEN1 inhibitor inactive and POLB inh inactive.
Screening O=C1C(=O)c2c(ccc3ccccc23)-c2ccccc21 returned Pol eta inh 7.94µM, POLK inh inactive, WRN inhibitor inactive[11.6 µM], Pol iota inh inactive and FEN1 inhibitor inactive.
`COc1ccc(Cl)cc1NC(=O)NCCn1c(=O)oc2ccc(C)cc21` gave Pol eta inh inactive, POLK inh inactive, Pol iota inh inactive, FEN1 inhibitor inactive and POLB inh inactive.
O=[N+]([O-])c1ccc(S(=O)Cc2ccccc2)c([N+](=O)[O-])c1 (stereo unspecified) was read as Pol eta inh inactive, POLK inh inactive, WRN inhibitor 10µM, Pol iota inh inconclusive and FEN1 inhibitor inconclusive.
O=C(CCCN1C(=O)/C(=C/c2ccccc2)SC1=S)Nc1ccccc1O was read as Pol eta inh inactive, POLK inh inactive, WRN inhibitor inactive, Pol iota inh inactive, FEN1 inhibitor inactive and POLB inh inactive.
Screening COc1ccccc1-c1nc(NCc2ccccc2)c2ccccc2n1 returned POLK inh inactive.
For CCn1c2ccccc2c2cc(NC(=O)c3ccc(=O)oc3)ccc21 the results were Pol eta inh inconclusive, POLK inh inconclusive, WRN inhibitor inactive[11.6 µM], Pol iota inh 50µM, FEN1 inhibitor inactive and POLB inh inconclusive.
`O=C(Nc1cccc(Cl)c1)c1cccc(N2C(=O)C3CC=CCC3C2=O)c1` (stereo unspecified) gave Pol eta inh inactive, POLK inh inactive, WRN inhibitor inactive, Pol iota inh inconclusive, FEN1 inhibitor inactive and POLB inh 15.8µM.
For CCN1CCN(C(=O)c2cnn(-c3ccc(F)cc3F)c2C2CCN(C(=O)OC(C)(C)C)CC2)CC1 the results were Pol eta inh inactive, POLK inh inactive, Pol iota inh inactive, FEN1 inhibitor inactive and POLB inh inactive.
CCc1ccc(N=C2NC(=O)/C(=C/c3ccc(OCC(=O)O)c(OC)c3)S2)cc1 was read as Pol eta inh inactive, POLK inh inactive, WRN inhibitor inconclusive, Pol iota inh inconclusive, FEN1 inhibitor inconclusive and POLB inh 20µM.
For CCC(CO)Oc1cc(NC(=O)c2ccc(N)cc2)c2ncn(C(C)C)c2c1 (stereo unspecified) the results were Pol eta inh 89µM, POLK inh inactive, WRN inhibitor inactive, Pol iota inh inconclusive and FEN1 inhibitor inactive.
